Screening data as filed in PubChem.
Rows were chosen to be rich in hits. Some 20% of all compounds tested hit in one or more screens of this group.
Shiga inhibitor: blocks Shiga toxin action in Vero cells. 9.2% of 290,000 active. Vero cells, Shiga toxin protein synthesis inhibition reporter. inhibition, % at 38.7 µM; in the data active = inhibition mostly above about 28%, no sharp cut-off; inactive = mostly below about 43%; note: 0% is about no effect
Pf growth 96h: P. falciparum growth inhibition at 96 hours; P. falciparum luciferase reporter growth, 96 h; 6.9% of 320,000 active; Potency, µM (titrated, usually from 28.7 µM), inactives show at the highest dose activity change, negative = inhibition, actives largely listed as inhibitors; note: potency is the fitted concentration of half-maximal effect; % is set by controls: 0 for no effect and ±100 for the full control effect
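Infected RBCs, 2% Hct / 0.05% parasitemia final; luciferase-reporter P. falciparum; cpd 96 h, 37 C, 5% CO2; luciferase detection reagent; luminescence.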
HCMV inh: human cytomegalovirus inhibition; HFF cells, HCMV-luciferase reporter, 72 h; hits give low values; 4.5% of 410,000 active; AID 1259415; activity change, negative = inhibition, % at 57.5 µM; in the data active = activity change below about -60%; inconclusive = no clear call, values can overlap the other calls; inactive = above about -39%; note: % is set by controls: 0 for no effect and ±100 for the full control effect
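Human foreskin fibroblasts infected with luciferase-reporter HCMV at MOI 1 PFU/cell, compounds at two doses. Luciferase measured 72 h post infection; normalized to buffer-only basal and Salinomycin (10uM) controls.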
Cycloheximide cs: counter-screen for Shiga toxin inhibitors: cycloheximide protein synthesis inhibition. max response, %. 12% of 300,000 active. cell reporter, cycloheximide protein synthesis inhibition counterscreen; in the data active = max response mostly above about 13%, no sharp cut-off; inactive = mostly below about 14%; note: read at 38.3 µM for the half of the compounds with a filed dose; 0% is about no effect
Pf growth 48h: inhibits P. falciparum growth in the first generation, 48 h; P. falciparum luciferase growth in erythrocytes, 48 h; Potency, µM (doses to about 28.7 µM), without a hit: top-dose activity change, negative = inhibition, actives largely listed as inhibitors; 5.9% of 310,000 active; note: potency is the fitted concentration of half-maximal effect; % is set by controls: 0 for no effect and ±100 for the full control effect
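A one-generation exposure of luciferase-tagged malaria parasites in RPMI 1640/Albumax erythrocyte culture, 37 C and 5% CO2. Inhibition is inferred from decreased luminescence after adding detection reagent.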
* hit, by the source's call; ? = inconclusive; · = no result shown; [ ] = another dose, or the depositor's remark. Unless noted, calls come from the whole dose curve; as a rule, active = well fitted inhibition curve with a large enough effect; inconclusive = small, poorly fitted or top-dose-only effect, or another doubt; inactive = no such curve, though single readings can be large or run the other way.

SMILES | Shiga inhibitor | Pf growth 96h | HCMV inh | Cycloheximide cs | Pf growth 48h
N=C1c2ccccc2CN1c1ccc(N2CCOCC2)c(S(=O)(=O)Nc2ccc(Cl)cc2)c1 | -19 | 9.3µM* | -35 | -2 | ?
Cc1cc(NC(=O)c2ccc(Cl)cc2Cl)no1 | · | 3.7µM* | 82 | 42* | 171%
Cc1ccc(N(C(=O)Cc2cccs2)C(C(=O)NC2CCCCC2)c2ccccn2)cc1C (centres undefined) | 32* | 4.1µM* | -39 | 16 | 0%
Fc1ccc(F)c(NC(=S)NCCc2ccccc2)c1 | 96* | 42% | -66* | 30* | 6%
NS(=O)(=O)c1ccc(CNc2ncnc3sccc23)cc1 | -15 | 12% | 4 | 0 | -14%
Cc1ccc(-c2cc(C(=O)Nc3ccc4c(c3)OCCO4)c3ccccc3n2)cc1 | 125* | 23% | -1 | 55* | -91%
COc1ccc(-c2nc(C#N)c(NCc3ccccc3Cl)o2)cc1OC | 26 | 0.59µM* | -28 | 16 | ?
COc1cccc(NC(=O)Cn2nnc(C(=O)NCCc3ccccc3)c2N)c1 | 2 | ? | -18 | 2 | ?
CCc1c(C)c(C#N)c2nc3ccccc3n2c1Nc1cccc(C(F)(F)F)c1 | · | · | -30 | · | ·
O=C(Nc1nccs1)c1ccc2ccccc2c1 | 79* | -17% | 313 | 52* | 15%
COc1ccc(OC)c2[nH]c(=O)c(CCNC(=O)c3ccc(S(=O)(=O)N4CCCC4)cc3)cc12 | -15 | 55% | -7 | -2 | ?
COc1cc(NC(=O)c2cccc(Br)c2)nc(OC)n1 | 71* | 2.9µM* | 27 | 40* | 187%
N/C(=N\O)c1ccc([N+](=O)[O-])s1 | -10 | ? | 1 | 8 | ?
O=C(O)c1cccc(NC(=O)c2ccc(N3C(=O)c4ccc(C(=O)Nc5cccc(C(=O)O)c5)cc4C3=O)cc2)c1 | 36 | 35% | -14 | 2 | 26%
COc1ccc(CCNC(=O)CSc2nc(O)c(C(C)C)c(=O)[nH]2)cc1OC | 8 | 14% | -19 | -5 | -23%
Cc1ccc(CNC(=O)C2CCC(CNS(=O)(=O)c3ccc(C)cc3)CC2)cc1 (centres undefined) | · | · | 0 | · | ·
COc1ccc(C(c2c(C)n(C)n(-c3ccccc3)c2=O)c2c(C)n(C)n(-c3ccccc3)c2=O)c(OC)c1OC | -5 | 10µM* | -5 | -3 | ?
Nc1ccc2oc3ccc(N)cc3c(=O)c2c1 | 39 | 139% | ? | 38* | ·
O=C(Nc1ccc2c(c1)C(=O)NC2=O)c1cccc(C(F)(F)F)c1 | -5 | 47% | -25 | -1 | 62%
CN(C)[C@H]1C(=O)C(C(=O)NCN2CCCC2)=C(O)[C@]2(O)C(=O)C3=C(O)c4c(O)cccc4[C@](C)(O)[C@H]3C[C@H]12 | · | ? | · | · | -16%
O=C(Cc1ccc(Cl)c(Cl)c1)OCC(=O)c1ccc[nH]1 | 17 | 4% | -33 | 3 | 7%
COCCn1c(CN2CCN(C(c3ccccc3)c3ccccc3)CC2)nc2c1c(=O)n(C)c(=O)n2C | -4 | 28% | -7 | 2 | 2.6µM*
CCSc1nnc(-c2ccc(Cl)cc2)c2ccccc12 | -16 | 0.093µM* | ? | -4 | ?
Cc1cc(C)c(C#N)c(Oc2ccc(O)cc2)n1 | -2 | 5.2µM* | -7 | -3 | 4%
N/C(=N\OC(=O)c1ccc(=O)n(Cc2ccc(Cl)cc2)c1)c1ccccn1 | 6 | 13µM* | -38 | 28 | 12µM*
SMILES | Shiga inhibitor | Pf growth 96h | HCMV inh | Cycloheximide cs | Pf growth 48h
O=S(=O)(c1ccc(-c2cnc(C3CC3)o2)cc1)N1CCN(c2ccc(F)cc2)CC1 | · | · | -77* | · | ·
CC(C)CC(CSc1ccc(Br)cc1)N1CCN(C)CCC1=O (centres undefined) | 90* | · | · | 40 | ·
COc1cc(/C=C(\C#N)C(=O)Nc2ccc(SC(F)F)cc2)cc(OC)c1OC | -16 | 5.2µM* | 32 | -3 | ·
COc1ccc(C)cc1S(=O)(=O)N(C)CC(=O)N1CCCC1 | · | 12µM* | 19 | -1 | 7%
CC1(C)CC(=O)C(C=Nc2cc(C(=O)c3ccccc3)ccc2N)=C(O)C1 | 101* | 14% | 42 | 24* | -70%
CCNC(=O)/C(C#N)=C/c1c(N2CCN(c3cccc(Cl)c3)CC2)nc2c(C)cccn2c1=O | -5 | ? | -40 | -2 | 12µM*
CC/C(=N/NC(=O)CNc1ccc(Cl)cc1C)c1ccccc1 | -22 | -48% | -1 | -9 | 5%
COc1cc(S(=O)(=O)NCC2COCCO2)ccc1-n1cnnn1 (centres undefined) | -20 | 12µM* | -1 | 4 | -17%
CCN(CC)S(=O)(=O)c1ccc(Cl)c(C(=O)OC2CC(C)OC2=O)c1 (centres undefined) | -9 | 15% | 3 | -3 | 6%
COc1ccc(-c2nc3n(n2)C(c2ccccc2OC)C(C(=O)Nc2cccnc2)=C(C)N3)cc1 (centres undefined) | · | · | 3 | · | ·
O=C1COc2ccc(-c3csc(NCC4CCCO4)n3)cc2N1 (centres undefined) | -7 | 15µM* | 6 | -2 | ·
CCCCNC(=O)CSc1nc2ccccc2nc1Cc1ccc(Cl)cc1 | · | · | 3 | · | ·
Cc1[nH]c2ccc(Br)cc2c(=O)c1CN1CCOCC1 | -9 | 60% | 66 | -4 | 9%
COc1ccc(Cl)cc1-n1c(=S)sc2c(=O)[nH]c(SCC(=O)NCC3CCCO3)nc21 (centres undefined) | -10 | 9% | ? | -1 | -20%
Cc1occc1-c1nnc(SCC(=O)Nc2ccccc2)n1Cc1ccccc1 | -1 | 86% | -62* | -2 | ?
COc1ccc(S(=O)(=O)CC2(O)CCN(C(=O)CC(C)C)CC2)cc1 | -13 | 8% | ? | 1 | 9.3µM*
CCC/C(O)=C1\C(=O)CC(c2ccccc2)CC1=NCCc1c(C)[nH]c2ccccc12 (centres undefined) | -13 | ? | -14 | 4 | 2.6µM*
Cc1ccnc(Nc2nc(-c3ccc(O)c(O)c3)cs2)c1 | 97* | ? | 95 | 40* | ?
CC(C)C[C@H](NC(=O)[C@H](CC(C)C)NC(=O)[C@H](Cc1ccc(O)cc1)NC(=O)CNC(=O)[C@H](C)NC(=O)[C@H](CO)NC(=O)[C@H](CC(N)=O)NC(=O)[C@H](CC(C)C)NC(=O)[C@@H](NC(=O)[C@H](Cc1c[nH]c2ccccc12)NC(=O)CN)[C@@H](C)O)C(=O)NCC(=O)N1CCC[C@H]1C(=O)N1CCC[C@H]1C(=O)N1CCC[C@H]1C(=O)NCC(=O)N[C@@H](Cc1ccccc1)C(=O)N[C@@H](CO)C(=O)N1CCC[C@H]1C(=O)N[C@@H](Cc1ccccc1)C(=O)N[C@@H](CCCNC(=N)N)C(N)=O | -6 | · | · | -3 | ·
CCOc1ccc2nc(SCC#N)c(C#N)cc2c1 | 24 | 11% | -68* | 22* | 92%
COC(=O)CCCCCN1C(=O)NC(c2ccccc2)C(C(=O)OCc2ccccc2)=C1C (centres undefined) | -14 | ? | -32 | -2 | -27%
CCOC(=O)N1CCN(C(=O)C2CCN(S(=O)(=O)c3c(C)cc(C)cc3C)CC2)CC1 | -14 | ? | -107* | 2 | ·
Cc1ccc(/C([O-])=C(/C(=S)NCc2ccc3c(c2)OCO3)[n+]2ccc(N(C)C)cc2)c(C)c1 | 5 | -12% | -70* | -3 | -14%
Cc1c2cnn(CC(=O)N3CCOCC3)c(=O)c2c(C)n1Cc1ccc(F)cc1 | · | · | -5 | · | ·
CCc1ccc(NCc2cc3cc4c(cc3n(CC(=O)Nc3cccc(OC)c3)c2=O)OCO4)cc1 | · | · | 30 | · | ·
Cc1ncc(CO)c(/C=N/NC(=S)Nc2ccc(C(C)C)cc2)c1O | 5 | 12µM* | 5 | 12 | ?
CCOc1ccccc1CNC(=O)CCC(=O)N1CCSc2ccccc21 | · | · | -75* | · | ·
O=C(O)/C=C/C(=O)Nc1nc(-c2ccc3ccccc3c2)cs1 | · | · | 15 | · | ·
